Assay: growth of efflux-deficient E. coli DRC39 – strain DRC39, OD650, 48 h, E. coli filamentation inducers, primary screen (AID 1179);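 further: screen aims at cell division blockers that make cells filament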
Conditions: E. coli DRC39 delta-acrAB growth, higher = more signal, called active from +8 up or from −8 down

z-score, inactive:
O=C(NC1CC1)[C@@H]1c2ccccc2C(=O)N(Cc2cc(C(F)(F)F)cc(C(F)(F)F)c2)[C@H]1c1ccc(CO)cc1 -0.261
[N-]=[N+]=Nc1ccccc1[C@@H]1OC(c2ccc(OCCCO)cc2)=N[C@]1(CCS(=O)(=O)c1ccccc1)C(=O)NCC(O)CO (some centres undefined) 0.638
CCCNC(=O)[C@@]1(Sc2ccc(C)cc2)CC(=O)N(Cc2ccccc2Cl)[C@@H]1c1ccc(CO)cc1I 1.01
COC(=O)[C@@]1(Cc2ccc(OC)cc2)[C@H]2c3cc(C(=O)N4CCCC4)n(CCn4cc([N+](=O)[O-])nc4C)c3C[C@H]2CN1C(=O)c1ccccc1 -0.552
COCC(=C=CC[C@H](O)c1ccccc1OCCO)C[C@H](O)COCc1ccccc1 -0.456
C=CC1c2cc(O)c(OC)cc2CCN1C (centres undefined) 0.113
COc1ccc([Si](C)(C)[C@H]2[C@H](CC(=O)N3CCC[C@H]3CO)O[C@@]3(C(=O)N(Cc4ccc(N5CCCCC5=O)cc4)c4ccccc43)[C@@H]2C)cc1 -0.244
Cc1ccc(F)cc1S(=O)(=O)N[C@H]1CCN(Cc2ccc(OC(C)C)cc2)C1 -2.48
COC(=O)C(CC#Cc1ccc2c(c1)[C@]1(C(=O)N2)[C@H](c2ccccc2OCCO)N2[C@H](c3ccccc3)[C@H](c3ccccc3)OC(=O)[C@H]2[C@@H]1C(=O)N1CCc2cc(OC)c(OC)cc2C1)C(=O)OC 0.761
